# Bioassay records: PubChem BioAssay, National Center for Advancing Translational Sciences (NCATS)
# LASV entry inh: qHTS for Inhibitors of binding or entry into cells for Lassa Virus; Lassa virus pseudotype entry inhibition, cell reporter; Potency, µM (series often up to 37.9 µM), hits mostly inhibitors; 300,000 compounds, 1.2% hits; calls by dose curve; tested in HEK293 cells; further: nearly all actives have a fitted effect of over 50% in size
# VACV mCherry inh: qHTS for Stage-Specific Inhibitors of Vaccinia Orthopoxvirus: mCherry Reporter Primary qHTS | Vaccinia virus mCherry reporter infection, fluorescence | Potency, µM (doses to about 36.5 µM), actives largely listed as inhibitors | 310,000 compounds, 0.63% hits; calls by dose curve; tested in A549 cells; further: nearly all actives have a fitted effect of over 35% in size
# VACV Venus inh: qHTS for Stage-Specific Inhibitors of Vaccinia Orthopoxvirus: Venus Reporter Primary qHTS | 330,000 compounds, 0.46% hits | Vaccinia virus Venus reporter expression, fluorescence | Potency, µM (titrated, usually from 36.5 µM), most hits filed as inhibitors; calls by dose curve; tested in A549 cells; further: nearly all actives have a fitted effect of over 30% in size
# FMDV inh: High Throughput Screening for Foot and Mouth Disease Virus Antivirals | 410,000 compounds, 1.2% hits | AID 1159524, 2015 | FMDV antiviral cell-based qHTS | Potency, µM (series often up to 57.9 µM), most hits filed as inhibitors; calls by dose curve; tested in HEK293T cells; further: read-out not given here; nearly all actives have a fitted effect of over 45% in size
# HCMV inh: qHTS Assay for inhibitors of the human cytomegalovirus (HCMV); HFF cells, HCMV-luciferase reporter, 72 h; stronger effect = lower value; activity change, negative = inhibition, % at 57.5 µM; 410,000 compounds, 4.5% hits; in the data active means activity change below about -60%; inconclusive means no clear call, values can overlap the other calls; inactive means above about -39%
#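 Two-dose cell screen: HFF monolayers treated with compounds and infected with luciferase-expressing HCMV at 1 PFU/cell, 72 h at 37C, then lysed for luciferase measurement.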
# MARV entry inh: qHTS for inhibitors of binding or entry into cells for Marburg Virus. Marburg virus pseudotyped entry inhibition, cell reporter. Potency, µM (highest dose often 37.8 µM), most hits filed as inhibitors. 300,000 compounds, 1.8% hits; calls by dose curve; tested in HEK293 cells
# Numbers stand for hits; n = inactive; u = inconclusive; x = not tested or not shown; + = active, no number; ! = not confirmed by another sample; [ ] = another dose, or the depositor's remark. Compounds with a hit are over-represented: about 6.5% of the library has one in this group of screens.
SMILES,LASV entry inh,VACV mCherry inh,VACV Venus inh,FMDV inh,HCMV inh,MARV entry inh
COc1ccc(-c2n(Cc3ccccc3)c3ccccc3[n+]2Cc2ccccc2)cc1,8.2µM,x,x,u,-98,5.8µM
Cc1ccc(C)c(-n2c3nc(=O)[nH]c(=O)c-3cc3cc([N+](=O)[O-])ccc32)c1,3.16µM,n,n,28.2µM,u,u
C/C(=N/OCO/N=C(\C)c1ccc(F)cc1F)c1ccc(F)cc1F,n,n,n,n,n,n
CCC(=O)N1CCc2cc(S(=O)(=O)NC(CC(C)C)C(=O)Nc3ccc(CC)cc3)ccc21 (centres undefined),n,n,n,n,n,n
O=[N+]([O-])c1ccc2c(c1)C(N1CCN(CCO)CC1)Cc1ccc(F)cc1S2 (centres undefined),x,n,n,n,n,x
COc1ccc(C2(C(=O)NCC3Cc4cccc(-c5cccnc5)c4O3)CCCC2)cc1 (centres undefined),x,n,n,n,x,x
Cc1ccc(-n2c(SCC(=O)c3c(N)n(C)c(=O)n(C)c3=O)nc3sc4c(c3c2=O)CCCC4)c(C)c1,n,n,n,n,-68,u
Cc1onc(-c2ccccc2)c1C(=O)Nc1ncc([N+](=O)[O-])s1,u,u,u,u,-96,u
COc1ccc(/[N+]([O-])=C/c2ccoc2)cc1,x,n,n,n,n,x
CCn1c(/C=C/Nc2ccccc2)[n+](CC)c2cc(Cl)c(Cl)cc21,u,n,n,n,n,13µM
COc1ccc(NC(=O)N(C)[C@H]2C[C@H]3c4[nH]c5ccc(-c6ccc7c(c6)OCO7)cc5c4CCN3C[C@H]2[C@H](C)O)cc1,x,u,u,n,n,x
C[C@@H]1CN(Cc2ccc3c(c2)CN(Cc2cccc4cccnc24)CCO3)C[C@H](C)O1,x,n,n,n,x,x
Cc1cccc(C)c1NC(=O)Cn1c(=O)n(CCCS(=O)(=O)C2CCCCC2)c(=O)c2ccccc21,n,n,n,n,n,n
Cc1ccc2c(c1)N(CC(=O)N1CCN(C3CCCCC3)CC1)C(=O)CO2,n,n,n,n,n,n
COc1ccc(C(=O)c2ccc(N(C)C)cc2)c2ccccc12,u,u,u,x,-76.9,u
Cc1cccc(C(=O)CC(=O)c2cc(Cl)ccc2O)c1,u,x,x,n,x,n
COc1ccc(CN(C)C(=O)CCl)cc1,x,u,n,u,n,x
COc1cc2cc(CN(CCc3cccc(C)c3)C(=S)NCCCN3CCOCC3)c(=O)[nH]c2cc1OC,u,n,u,n,-82,10µM
FC(F)(F)c1cccc(Nc2c3c(nc4ccc(Cl)cc24)CCC3)c1,u,n[7.34 µM],n[7.34 µM],n,-76.2,u
OC1(c2ccc(OC(F)F)cc2)CSC(=Nc2cccnc2)N1C1CC1 (centres undefined),u,n,u,u,n,3.55µM
O=C(Cc1ccc(S(=O)(=O)N2CCOCC2)s1)Nc1cc(C(F)(F)F)cc(C(F)(F)F)c1,x,x,x,n,-80,x
COc1cccc(CNC(=O)C(NS(=O)(=O)c2ccc3c(c2)CCN3C(C)=O)C(C)C)c1 (centres undefined),n,n,n,n,+!,u
O=c1[nH]c2ccccc2cc1CN(c1ccccc1)S(=O)(=O)c1ccccc1,n,n,n,n,-64,u
CCN(CC)CCn1c(=N)n(CC(O)COc2ccccc2C)c2ccccc21 (centres undefined),u,u,u,n,-99,3.2µM
c1cc(-c2sc(-c3ccncc3)c(-c3ccncc3)c2-c2ccncc2)ccn1,n,n,n,n,-79,u
SMILES,LASV entry inh,VACV mCherry inh,VACV Venus inh,FMDV inh,HCMV inh,MARV entry inh
Cc1cc(C)n(-c2ccc(NC(=O)C3CCCCN3C(=O)c3ccc(C)s3)cc2)n1 (centres undefined),u,n,n,n,n,n
CCOC(=O)C1CCCN(C(=O)c2cccs2)CC1 (centres undefined),x,n,n,n,n,x
CC(C)(C)c1ccc(-n2nc(C#N)c(Cl)cc2=O)cc1,u,u,10µM,13µM,-101,u
COc1ccccc1OCCCn1cc(C(=O)c2ccco2)c2ccccc21,u,x,x,n,n,n
FC(F)(F)c1ccc(NCCc2ccccc2)nc1,n,n,n,n,n,u
O=C(NCC1CCCO1)C(c1ccc(F)cc1)N(C(=O)Cn1nnc(-c2ccc(F)cc2)n1)c1cccc(O)c1 (centres undefined),n,n,n,n,u,10µM
COCC(=O)Nc1cc(C(=O)N2CCN(c3ccccc3)CC2C)c2c(c1)nc(-c1ccncc1)n2C (centres undefined),x,n,n,n,x,x
Cc1ccc2[nH]c(=O)c3cc(C(=O)N(C)c4ccc(C)c(C)c4)sc3c2c1,x,x,x,u,-60.6,x
CCCCn1c(N)c(N(CCOC)C(=O)C2CCN(S(=O)(=O)c3ccc(Cl)cc3)CC2)c(=O)[nH]c1=O,u,n,n,n,-70,u
C=CCn1c(O)c(C(CC)=NCc2ccc3c(c2)OCO3)c(=O)[nH]c1=O,u,n,n,n,n,n
CC(C)CC(N)c1csc(Nc2cnccn2)n1 (centres undefined),x,11.2µM,10µM,n,n,x
O=C(c1nc2ncccn2n1)N1CCOc2ccc(C(O)C(c3ccccc3)c3ccccc3)cc2C1 (centres undefined),x,n,n,n,x,x
CCc1cc(=S)n2c([nH]c3ccccc32)c1C#N,u,n,n,u,x,u
COc1ccc(CNc2nc(S(=O)(=O)c3ccccc3)c(Cl)s2)cc1OC,u,u,n,14µM,-95,u
O=C(Nc1cccc(Cl)c1)c1cccc(Oc2ccc([N+](=O)[O-])cc2Cl)c1,n,x,x,u,-89,n
CC[n+]1c(C=C2C=C(C)OC(C)=C2)sc2ccccc21,5.01µM,n,n,u,-97.9,u
CCOC(=O)c1cnc(-n2nc(C)cc2C)nc1NC1CCCC1,u,n[7.34 µM],n[7.34 µM],u,-108,11µM
COCCNC(=O)CSc1nnc(-c2ccc(OC)c(OC)c2)c(-c2ccc(OC)c(OC)c2)n1,n,n,n,n,n,x
CCOC(=O)/C=C/[C@H](C)NC(=O)C(F)(F)F,x,x,x,x,n,x
COc1ccc(OCC(=O)Nc2ccc3c(c2)nc(CCN2CCC(C)CC2)n3C)cc1,x,x,x,n,n,x
O=C1/C(=C/c2ccncc2)SC(=S)N1Cc1ccccc1,n,n,n,u,-72.7,11.2µM
O=C(NCc1ccco1)c1ccc(S(=O)(=O)N2CCCc3ccccc32)cc1,16µM,n,n,n,n,u
CCc1c(C)sc2c1CCN(Cc1cccc(OC)c1)C2c1ccccc1 (centres undefined),u,n,n,n,-86,x
CC(C)(C)c1ccc(S(=O)(=O)N2CCN(C(=O)C3=COCCO3)CC2)cc1,x,x,x,n,n,x
O=C(O)c1cccc(-c2nc3ccccc3[nH]2)c1,1.41µM,n,n,u,n,0.355µM
Cc1ccc(NC(=O)Cn2c(=O)n(-c3ccc(C)cc3)c(=O)c3c2cnn3C)cc1,n,n,n,n,n,n
CN(C)C(=O)c1cccc(-c2ccc3nncn3c2)c1,x,n,n,n,n,x
CCCc1nc(Cl)c(C#N)c2c1CCCC2,n,n,n,n,n,n
